A selection: hits, their analogues and other compounds. The true share with any hit is near 12%.
BAZ2B block: inhibitors of human BAZ2B bromodomain; AlphaScreen BAZ2B-H3K14Ac peptide displacement; 360,000 tested, 4.4% active; Q9UIF8; Potency, µM (doses to about 114 µM), for inactives: at the highest dose activity change, negative = inhibition, hits mostly inhibitors; also: % is scaled to controls: 0 for no effect and ±100 for the full control effect; nearly all actives have a fitted effect of over 60% in size
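Compounds, titrated to a top concentration of 110 uM, were incubated 30 min at room temperature with preformed BAZ2B/acetyl-K14 H3 peptide complex (50 nM each). Proximity signal was measured by AlphaScreen after 20 min with beads.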
L3MBTL1 block: L3MBTL1 (human) inhibition. Q9Y468. AlphaScreen L3MBTL1–H3K9me1 peptide binding. Potency, µM (titrated, usually from 57.1 µM), inactives show at the top dose activity, negative = inhibition, usual class: inhibitors. 230,000 tested, 0.66% active. AID 485360; also: % is scaled to controls: 0 for no effect and ±100 for the full control effect; nearly all actives have a fitted effect of over 60% in size
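L3MBTL1 50 nM + b-AHA-H3(1-15)K9me1 75 nM, 30 min RT; compound added, 30 min RT; streptavidin donor/Ni-chelate acceptor beads 10 ug/mL each final, 30 min RT dark; AlphaScreen read.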
HP1b chromo inh: inhibitors of HP1-beta chromodomain binding to methylated histone tails. P83916. AlphaScreen HP1-beta / biotin-H3K9me3 peptide binding. Potency, µM (highest dose often 114 µM), for the others: top-dose activity change, negative = inhibition, most hits filed as inhibitors. 390,000 tested, 0.56% active. AID 540317; also: nearly all actives have a fitted effect of over 70% in size
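HP1-beta protein (50 nM final) preincubated 30 min at room temperature with biotinylated H3(1-18)K9me3 peptide (50 nM) in PBS pH 7.4, 0.01% Tween-20, then compound added for 30 min. AlphaScreen streptavidin donor/nickel chelate acceptor beads (10 ug/mL final), 30 min dark, luminescence read.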
G9a inh: blocks human histone lysine methyltransferase G9a | 350,000 tested, 8.8% active | Potency, µM (doses to about 102 µM), for inactives: top-dose activity, negative = inhibition, most hits filed as inhibitors | G9a H3K9 monomethylation, AlphaScreen, 2 h | Q96KQ7; also: % is scaled to controls: 0 for no effect and ±100 for the full control effect; nearly all actives have a fitted effect of over 75% in size
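AlphaScreen read-out: biotin-H3K9 peptide (500 nM) methylation by 20 nM enzyme with 20 uM SAM, 2 h at room temperature after 15 min compound preincubation; anti-monomethyl H3K9 antibody plus donor/acceptor beads, 10 min dark.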
JMJD2A Tudor inh: JMJD2A Tudor domain (human) inhibition. 390,000 tested, 4.4% active. AID 504339. Potency, µM (titrated, usually from 114 µM), for the others: at the highest dose activity change, negative = inhibition, usual class: inhibitors. AlphaScreen JMJD2A-Tudor / H3K4me3 peptide binding; also: % is scaled to controls: 0 for no effect and ±100 for the full control effect; nearly all actives have a fitted effect of over 50% in size
Sfp PPTase inh: Sfp phosphopantetheinyl transferase inhibition; AID 1490; Biochemical Sfp PPTase activity, qHTS; 310,000 tested, 3.5% active; Potency, µM, for inactives: largest response in the series, negative = inhibition, usual class: inhibitors; Q9F4F7;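 also: the enzyme is Sfp with the accession as filed and its product quenches rhodamine fluorescence; 0% = enzyme reaction without inhibitor and -100% = no enzyme wells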
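With Hepes-Na pH 7.6 buffer containing 10 mM MgCl2, Sfp (15 nM) modified BHQ-2-YbbR (12.5 uM) using rhodamine-CoA (5 uM). Two reads 30 minutes apart at 525/598 nm yielded each well's rate.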
Numbers without * were called inactive; ? = inconclusive; nt = not tested or not shown; [ ] = another dose, or the depositor's remark. Calls follow the shape of the dose curve; as a rule, active = well fitted curve in the direction sought with a large enough effect; inconclusive = small, poorly fitted or top-dose-only effect, or another doubt; inactive = no such curve, though single readings can be large; an effect the other way counts as inactive or inconclusive. Potency is read from the fitted curve at half-maximal effect.

SMILES	BAZ2B block	L3MBTL1 block	HP1b chromo inh	G9a inh	JMJD2A Tudor inh	Sfp PPTase inh
CCOC(=O)c1c(NC(=O)CSc2n[nH]c(-c3ccco3)n2)sc(C)c1C	?	-6%[11.4 µM]	10%	9%[12.7 µM]	-21%	-10%
COC(=O)c1cc(NC(=O)Cc2cccs2)cc(C(=O)OC)c1	50µM*	?	?	?	45µM*	16%
CCN(CC(=O)Nc1cc(Cl)ccc1C)C(=O)CCS(=O)(=O)c1ccc(C)cc1	6%	-8%	10%	50µM*	-14%	nt
C[C@H](CO)N1C[C@H](C)[C@@H](CN(C)S(=O)(=O)c2cn(C)cn2)Oc2ccc(NC(=O)Cn3cnnn3)cc2C1=O	nt	5%	49%	nt	-1%	nt
COc1ccc(CCNc2nc3ccccc3c3nc(-c4cccc(C)c4)nn23)cc1OC	-10%	nt	11%	0%[59 µM]	-28%	nt
Cc1cccc(-n2c(O)c(C=NCc3ccccn3)c3ccccc3c2=O)c1	?	5%	22%	24%[59 µM]	-25%	-6%
CCN(CC)S(=O)(=O)c1ccc2c(c1)c(=O)c(C(=O)N1CCN(c3ccc(F)cc3)CC1)cn2C	nt	nt	-6%	-34%[59 µM]	-9%	nt
O=C(NCc1ccccn1)C(=O)N/N=C/c1ccccc1O	40µM*	nt	53%	48%[59 µM]	25µM*	4%
CCOc1ccc(N2CC(=O)SC2=S)cc1	-29%	-1%	28%	-40%	-14%	1%
O=C(NNc1cccc(Cl)n1)Nc1ccc(Cl)cc1	6%	6%	36%	?	8%	-1%
CC(C)Cn1c(=S)[nH]c2cc(Cl)ccc21	-32%	-8%	?	6.3µM*	-14%	-30%
Cn1c(Cc2ccccc2)nnc1SCC(=O)N1CCN(c2ccccc2)CC1	13%	4%	31%	-38%[12.7 µM]	0%	-6%
[O-]c1c[n+](-c2ccc(-[n+]3cc([O-])on3)cc2)no1	50µM*	?	?	-123%[59 µM]	?	56µM*
COCCCNc1nc(=S)[nH]c2cc(OC)c(OC)cc12	-26%	-8%	34%	-2%[59 µM]	-23%	?
NS(=O)(=O)c1cccc(NC(=O)C(Cc2ccccc2)NC(=O)c2ccccc2)c1 (stereo unspecified)	-1%	nt	0%	4%	-8%	8%
O=C(Cn1nnc(-c2ccccc2NC(=O)c2ccccc2)n1)Nc1ccc2c(c1)OCCO2	-1%	-2%	12%	?	-11%	-18%
Cc1ccccc1Nc1c(-c2cc(Br)ccc2F)nc2ccccn12	0%	nt	41%	-7%[59 µM]	-14%	nt
COC(=O)c1ccc(Cn2nnc3sc4c(c3c2=O)CCCC4)cc1	-9%	nt	31%	-3%[59 µM]	-9%	nt
COc1cc(O)c(C(CCN2CCN(c3ccccc3)CC2)c2ccc3c(c2)OCO3)c(OC)c1 (stereo unspecified)	10µM*	nt	-28%	?	18µM*	17%
COc1ccccc1NC(=O)C(C)N1C(=O)C2CCCCC2C1=O (stereo unspecified)	5%	2%	47%	15%[0.501 µM]	-3%	nt
C=CCn1c(-c2ccccc2OC)n[nH]c1=S	-9%	5%	41%	2µM*	6.3µM*	7%
COc1ccc(C2Nc3ccccc3C(=O)N2Cc2ccncc2)cc1COc1ccc(NC(C)=O)cc1 (stereo unspecified)	nt	nt	nt	nt	79µM*	nt
CCN(CC)CCC(c1ccc(N(C)C)cc1)c1c(OC)cc(OC)c2c(C)cc(=O)oc12 (stereo unspecified)	nt	nt	?	nt	35µM*	-11%
CC1CCCN(CCCN2C(=O)C3C(C(=O)Nc4ccc(Cl)cc4)C4C=CC3(O4)C2C(=O)NC2CCCCC2)C1 (stereo unspecified)	-3%	nt	-24%	45µM*	-16%	7%
O=c1[nH]n(CCO)c(=O)c2cccnc12	?	-2%	-14%	?	56µM*	1%
SMILES	BAZ2B block	L3MBTL1 block	HP1b chromo inh	G9a inh	JMJD2A Tudor inh	Sfp PPTase inh
CCOC(=O)C1CCN(C(=O)CC(NS(=O)(=O)c2ccc(OC)cc2)C(C)C)CC1 (stereo unspecified)	13%	5%	-8%	-22%[59 µM]	16µM*	-8%
CC(C)CC(=O)/C(=C\c1ccc(Cl)cc1Cl)n1cncn1	-4%	-13%	35%	79µM*	-18%	32µM*
CCN(CCCNC(=O)c1ccc(Sc2ccc(Cl)cc2)c(NC(C)=O)c1)c1cccc(C)c1	?	nt	?	13µM*	?	nt
COCC(=O)n1nc(-c2ccc(C)cc2)nc1NCc1ccc(F)cc1	-13%	4%	15%	1%	-11%	14%
COc1cc(OC)cc(C(=O)N/N=C(\C)CC(=O)Nc2ccccn2)c1	-1%	nt	48%	2%	-1%	?
O=C(Nc1nc2c(s1)CN(Cc1ccccc1)CC2)c1c(F)cccc1F	nt	-7%	-8%	8.9µM*	50µM*	-6%
CN(C)CCNC(=O)c1cccc(S(=O)(=O)Nc2ccc(F)cc2)c1	-24%	-6%	21%	?	-16%	0%
COc1ccccc1N1CCN(C2CCN(C(=O)c3cccc(F)c3)CC2)CC1	50µM*	3%	?	8.9µM*	28µM*	-27%
C=CCn1c(SCC(=O)c2ccc(Br)cc2)nnc1C(CC(C)C)NC(=O)c1cccs1 (stereo unspecified)	-10%	nt	28%	50µM*	-28%	0%
COc1ccc(OCC(=O)NNC(=O)c2ccc3c(=O)n4c(nc3c2)CCC4)cc1	-19%	nt	23%	18%	-12%	10%
O=C1CS/C(=N/N=C2CCCC2)N1	79µM*	nt	27%	?	-13%	-4%
O=S(=O)(c1ccc2c(c1)OCCO2)N1CCN(S(=O)(=O)c2ccc(Cl)cc2F)CC1	nt	nt	nt	nt	-8%	nt
Cc1cc(C(=O)NCCC2=CCCCC2)c(C)o1	-4%	nt	16%	?	-11%	35µM*
Cc1ccc(OCC(=O)N2CCN(C(=O)c3ccc([N+](=O)[O-])cc3)CC2)cc1	-7%	4%	14%	50µM*	-7%	?
O=C(Nc1ccc(F)c(Cl)c1)C1CCCN1S(=O)(=O)c1ccc(F)cc1 (stereo unspecified)	-2%	nt	16%	-20%[59 µM]	15%	nt
S=c1[nH]c2ccccc2n1CCc1ccncc1	nt	nt	45%	nt	?	nt
N#Cc1cc(NC(=O)c2ccc(F)cc2)c(=O)n2c1[nH]c1ccccc12	-12%	-6%	nt	3.5µM*	nt	-15%
c1ccc2c(-c3nnc(SCc4cn5ccccc5n4)o3)c[nH]c2c1	-11%	nt	21%	8.9µM*	-20%	-22%
COc1ccc(CCC(=O)NNC(=S)Nc2cccc(C(C)=O)c2)cc1	-2%	6%	-4%	40µM*	-18%	8%
COC(=O)NC(CC(C)=O)c1cccc(C(F)(F)F)c1 (stereo unspecified)	nt	nt	nt	nt	nt	6%
CCCN1C(=O)C(NC(C)=O)c2ccccc21 (stereo unspecified)	-24%	nt	14%	40µM*	-12%	2%
